Inconclusive results are not listed. A call without a number means that no potency is given here. Unmarked numbers belong to inactive results. The source made the active and inactive calls. Calls follow the shape of the full dose curve.

We go through 38 compounds from PubChem BioAssay (NCATS).

A short description of the experiment: Cytotoxicity counterscreen for inhibitors of SARS-CoV-2 cell entry (AID 1645845). Also: nearly all actives have a fitted effect of over 50% in size. The settings on record: cell viability (SARS-CoV-2 entry assay cells); series mostly up to 57.1 µM; activity change, negative = cytotoxicity: at the top concentration. Summed up: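 ATP-content luminescence (ATPLite 1step, 15 min RT) read after 48 h compound exposure of Expi293F cells stably expressing human ACE2; normalized to cells-only wells and media-only wells.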
`CC(C(=O)O)c1ccc2c(c1)CC(=O)c1ccccc1S2` (stereo not drawn): the Potency result is “inactive”.
Consider `NC(=O)N1c2ccccc2C=Cc2ccccc21`, for which the call was inactive.
Regarding `NS(=O)(=O)c1cc2c(cc1Cl)NC(C(Cl)Cl)NS2(=O)=O` (stereo not drawn), the Potency result was “inactive”.
Consider `Cn1c(=O)c2[nH]c(Br)nc2n(C)c1=O`, for which the outcome was inactive.
On the same count and under the same terms, as for `Cc1ccc(C(=O)C(C)CN2CCCCC2)cc1` (stereo not drawn), the entry is “inactive”; as for `O=P(O)(O)C(Sc1ccc(Cl)cc1)P(=O)(O)O`, “inactive [at 0.702 µM]”; as for `COc1ccc2c(c1)c(CC(=O)OC/C=C(\C)CC/C=C(\C)CCC=C(C)C)c(C)n2C(=O)c1ccc(Cl)cc1`, “inactive”.
With `O=C(O)c1cc(=O)[nH]c(=O)[nH]1`, the Potency result is “inactive”.
Regarding `O=C1[O][Bi][O]c2ccccc21`, the outcome was “inactive [at 0.702 µM]”.
As to `CCN(CC)C(=O)/C(C#N)=C/c1cc(O)c(O)c([N+](=O)[O-])c1`, the “activity change, negative = cytotoxicity” value is -2.36%.
Still for that read-out and setting: in the case of `N[C@@H](CCC(=O)N[C@@H](CS)C(=O)NCC(=O)O)C(=O)O` it was 3.86% [at 27.1 µM].
For the compound `C=C1[C@H](CO)[C@@H](O)C[C@@H]1n1cnc2c(=O)[nH]c(N)nc21`, the Potency entry is “inactive”.
Turning to `COc1cc(NS(=O)(=O)c2ccc(N)cc2)nc(C)n1`, the result was inactive.
Turning to `C=CC1=C(C(=O)O)N2C(=O)[C@@H](NC(=O)/C(=N\O)c3csc(N)n3)[C@H]2SC1` (stereo in doubt), the “activity change, negative = cytotoxicity” value is -11.3%.
Same read-out and setting: in the case of `CCCCCCCCCCCCCCCCOP(=O)([O-])OCC[N+](C)(C)C` it was -1.14%.
With `O=C(O)Cc1sc(-c2ccccc2)nc1-c1ccc(Cl)cc1`, the compound was called inactive.
For the compound `CC(C)[C@H](N)C(=O)OCC(CO)OCn1cnc2c(=O)[nH]c(N)nc21` (stereo partly drawn), the compound was called inactive.
For `C[C@@H](CN1CC(=O)NC(=O)C1)N1CC(=O)NC(=O)C1`, the Potency entry is “inactive”.
On to `CN(C)CCc1c[nH]c2ccc(Cn3cncn3)cc12`, for which the result was inactive.
`CCCCOCCOC(=O)c1cccnc1`: the “activity change, negative = cytotoxicity” value was 2.21%.
For `CCCCC(CC)COC(=O)c1ccccc1O` (stereo not drawn), the compound was classed as inactive.
For `C[C@H]1C[C@@H]2[C@H]([C@@H](O)C[C@@]3(C)[C@H]2CC[C@]3(O)C(=O)CO)[C@@]2(C)C=CC(=O)C=C12`, the Potency entry is “inactive”.
`COc1ccc(O)cc1`: the outcome was inactive.
Same read-out and setting: as for `N#C[C@H]1C[C@H]2C[C@@H]2N1C(=O)[C@@H](N)C12CC3CC(CC(O)(C3)C1)C2`, the entry is “inactive”.
For the compound `CCOc1cc(OCC)c(C(=O)CCC(=O)O)cc1OCC`, the “activity change, negative = cytotoxicity” value is -7.15%.
Same read-out and setting: in the case of `O=C(O)[C@H](O)c1ccccc1` it was 4.04%; in that of `Nc1nc(Cl)nc2c1ncn2[C@H]1C[C@H](O)[C@@H](CO)O1`, -13.8%.
Turning to `Nc1ccc(S(=O)(=O)Nc2ccccn2)cc1`, the outcome was inactive.
For `CO[C@H]1C[C@@H]2CC[C@@H](C)[C@@](O)(O2)C(=O)C(=O)N2CCCC[C@@H]2C(=O)O[C@H]([C@@H](C)C[C@@H]2CC[C@H](O)[C@H](OC)C2)CC(=O)[C@H](C)C=C(C)[C@@H](O)[C@@H](OC)C(=O)[C@H](C)C[C@H](C)C=CC=CC=C1C`, the “activity change, negative = cytotoxicity” value was -23.9%.
Take `O=C(NCC1CCCCN1)c1cc(OCC(F)(F)F)ccc1OCC(F)(F)F` (stereo not drawn): the Potency entry was “inactive”.
On the same count and under the same terms, as for `CCCc1nn(C)c2c(=O)[nH]c(-c3cc(S(=O)(=O)N4CCN(C)CC4)ccc3OCC)nc12`, the entry is “inactive”.
Turning to `COC(=O)C(c1ccccc1)C1CCCCN1` (stereo not drawn), the “activity change, negative = cytotoxicity” value was -20.5%.
As for `CC[C@H](C)C(=O)O[C@H]1C[C@H](O)C=C2C=C[C@H](C)[C@H](CC[C@@H](O)C[C@@H](O)CC(=O)O)[C@H]21`, the Potency result was “inactive”.
In the case of `CC1(C)S[C@@H]2[C@H](NC(=O)C(c3ccccc3)S(=O)(=O)O)C(=O)N2[C@H]1C(=O)O` (stereo partly drawn), the “activity change, negative = cytotoxicity” value is -7.14%.
As for `CN(c1nccc(=O)[nH]1)C1CCN(c2nc3ccccc3n2Cc2ccc(F)cc2)CC1`, the compound was called inactive.
Still for that read-out and setting: as for `c1ccc2c(c1)CCCC2C1=NCCN1` (stereo not drawn), the entry is “inactive”; as for `CC(C)(O/N=C(\C(=O)N[C@@H]1C(=O)N2C(C(=O)[O-])=C(C[n+]3ccccc3)CS[C@H]12)c1csc(N)n1)C(=O)O`, “inactive [at 27.1 µM]”; as for `CCn1ccc(NS(=O)(=O)c2ccc(N)cc2)nc1=O`, “inactive”.
